Drawing on PubChem BioAssay AID485346 (Sanford-Burnham Center for Chemical Genomics, 2010), this text covers inhibition for 92 compounds.

Among all 330,000 compounds or so, about 10,000 (3%) were called active. The sample holds actives, similar compounds and a random draw of the others, so the mix is not that of the screen.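 How the source made its calls: active means inhibition of at least 50% at 8 µM in the primary screen; inactive means the rest.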

The target of this assay is Protein Mdm4 (Homo sapiens) + E3 ubiquitin-protein ligase Mdm2 (Homo sapiens) (UniProt O15151+Q00987). The assay is described as follows: disruptors of Mdm2/MdmX RING complex – cell-based, luminescence, split luciferase, SaOS-2, uHTS, primary screen (AID 485346). Conditions: SaOS-2 split-luciferase Mdm2/MdmX complementation, at 8 µM, hits give high values.
Protein Mdm4 (Homo sapiens) + E3 ubiquitin-protein ligase Mdm2 (Homo sapiens), sequence (O15151 whole entry, looked up): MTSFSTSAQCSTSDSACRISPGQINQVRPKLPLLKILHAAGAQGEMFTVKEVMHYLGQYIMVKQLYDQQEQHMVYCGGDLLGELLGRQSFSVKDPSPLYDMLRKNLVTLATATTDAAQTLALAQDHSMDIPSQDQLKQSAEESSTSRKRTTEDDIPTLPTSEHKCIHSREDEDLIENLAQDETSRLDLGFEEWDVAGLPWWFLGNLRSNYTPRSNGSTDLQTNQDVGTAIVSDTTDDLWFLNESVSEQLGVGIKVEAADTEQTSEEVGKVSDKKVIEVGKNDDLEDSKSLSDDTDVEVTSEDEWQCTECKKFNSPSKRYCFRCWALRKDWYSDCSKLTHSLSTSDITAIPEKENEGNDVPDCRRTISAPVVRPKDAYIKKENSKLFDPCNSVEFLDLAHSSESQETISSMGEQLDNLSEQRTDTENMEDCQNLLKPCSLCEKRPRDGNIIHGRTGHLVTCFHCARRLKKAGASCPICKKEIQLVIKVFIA
Protein Mdm4 (Homo sapiens) + E3 ubiquitin-protein ligase Mdm2 (Homo sapiens), sequence (Q00987 whole entry, looked up): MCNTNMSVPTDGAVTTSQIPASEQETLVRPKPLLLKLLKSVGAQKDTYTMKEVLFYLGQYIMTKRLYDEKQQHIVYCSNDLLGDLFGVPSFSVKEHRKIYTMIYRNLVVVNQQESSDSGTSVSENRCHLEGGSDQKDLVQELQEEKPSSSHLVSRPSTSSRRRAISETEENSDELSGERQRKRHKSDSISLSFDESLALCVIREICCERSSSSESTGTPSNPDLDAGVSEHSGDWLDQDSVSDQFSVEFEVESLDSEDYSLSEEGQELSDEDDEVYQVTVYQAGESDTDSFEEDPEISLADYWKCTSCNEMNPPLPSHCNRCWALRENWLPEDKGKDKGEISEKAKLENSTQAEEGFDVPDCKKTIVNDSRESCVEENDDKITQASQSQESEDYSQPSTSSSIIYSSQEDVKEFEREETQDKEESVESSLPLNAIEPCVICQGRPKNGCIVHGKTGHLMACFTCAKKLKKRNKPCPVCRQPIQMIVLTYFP
On to `COc1ccc(Cl)cc1NC(=O)CN(C)C(=O)c1ccc2n[nH]nc2c1`, for which the inhibition – broadly, the change of the read-out against control, counted positive when it falls – is 10.7% (inactive).
The figure for `O=C(CC(O)(C(F)(F)F)C(F)(F)F)Nc1ccc(Cl)c(Cl)c1` is 83.5% (active); for `Cc1ccc2nc(NC(=O)C3CSC4(C)CCC(=O)N34)sc2c1` (configuration not stated) it is 11.9% (inactive); for `C[C@@H]1CC[C@]2(O[C@@H](CCO)C[C@H](O)[C@H]2O)O1` it is 16.3% (inactive).
In the case of `CCN(CC)CCN(C(=O)c1ccc(S(=O)(=O)N2CCOCC2)cc1)c1nc2cc3c(cc2s1)OCCO3` it was 4.55% (inactive).
As for `CCC(C)NC(=O)c1nn(C)c(=O)c2ccccc12` (configuration not stated), the inhibition was 0.304% (inactive).
In the case of `CS(=O)(=O)c1ccc(Cl)c(NC(=O)COC(=O)c2ncc(Cl)c(Cl)c2Cl)c1`, the inhibition was 13.8% (inactive).
As for `CC(C)CN(CC(C)C)CC(O)CN(c1ccccc1)S(=O)(=O)c1ccccc1[N+](=O)[O-]` (configuration not stated), the inhibition is 31.5% (inactive).
In the case of `C=CCC[C@@H](Cc1ccc(F)cc1)C(=O)O[C@H](CNC(=O)[C@H](CC=C)CC(=O)N(CCO)Cc1ccccc1)c1ccccc1` it was 66.9% (active).
In the case of `COC(=O)[C@@]1(C)[C@H]2C(=O)N(Cc3ccccc3)C(=O)[C@H]2[C@H]2CN=C(SCC3CC3)N21` it was 16.2% (inactive); in that of `Cc1cc(C)n2nc(C(=O)Nc3cccc(S(=O)(=O)N4CCOCC4)c3)nc2n1`, 7.78% (inactive); in that of `O=c1c2cc(Br)ccc2nc(-c2cccc(Cl)c2)n1O`, 40.4% (inactive).
The figure for `Cc1cccc(NC(=O)c2nnn(-c3cccc(C(F)(F)F)c3)c2N)c1` is 8% (inactive); for `Cc1nc(N2CCN(c3ccccn3)CC2)c2c(C)c(C(=O)Nc3ccc(F)c(Cl)c3)sc2n1` it is 61.2% (active); for `COc1ccccc1CNC(=O)COC(=O)c1sc(C)nc1C` it is -9.07% (inactive).
Turning to `COc1ccccc1N(CC(=O)N/N=C(\C)c1ccccc1O)S(=O)(=O)c1ccc(C)cc1`, the inhibition is 52.3% (active).
On to `N=c1n(CCc2ccccc2)c2ccccc2n1Cc1ccccc1F`, for which the inhibition is 64.2% (active).
The figure for `COc1cccc(CNC(=O)c2n[nH]c3ccccc23)c1` is -9.68% (inactive); for `CN(Cc1ccccc1)S(=O)(=O)c1nnc(NC(=O)c2ccccc2F)s1` it is -3.09% (inactive); for `COC(=O)C1=C(Nc2ccc(C)cc2)C=C(C)C(C(=O)OC)C1c1ccc(F)cc1` (configuration not stated) it is 50.9% (active).
As for `CCCC[C@@H]1CN=C(N)N1CCCC`, the inhibition was 16.5% (inactive).
Turning to `O=C(Nc1ccc(C(F)(F)F)cc1)c1cccc(-n2cnnn2)c1`, the inhibition is -13.9% (inactive).
With `COc1ccc(-c2cn3ccc(C)cc3n2)cc1`, the inhibition was 33.6% (inactive).
The figure for `CCN(CC)c1ccc(C(=O)c2cnc(/N=C/N(C)C)s2)cc1` is -23.2% (inactive).
In the case of `Brc1ccc(CN2CC[C@H]3C=CCc4cccc(c43)C2)cc1` it was 3.41% (inactive); in that of `CC(C)Cc1ccc(C(C)C(=N)N)cc1` (configuration not stated), -18.4% (inactive); in that of `Cc1cccc(Nc2nc(NCCO)nc(N3CCCC3)n2)c1`, -22.4% (inactive).
`CCC(C)C(N=C1NS(=O)(=O)c2ccccc21)C(=O)N1CCC(C)CC1` (configuration not stated): the inhibition is 11.7% (inactive).
The figure for `Cc1ccc(C(CC(=O)O)NC(=O)c2ccc(S(=O)(=O)N3CCCC3)cc2)cc1` (configuration not stated) is 23.9% (inactive); for `CC(C)c1ccc(NC(=O)COC(=O)c2ccc(CN3CCCC3=O)cc2)cc1` it is 8.45% (inactive).
In the case of `O=C(Nc1nnc(-c2ccccc2F)s1)c1ccccc1F` it was 54.1% (active); in that of `Cc1ccc(NS(=O)(=O)c2ccc3c(c2)n(C)c(=O)c(=O)n3C)c(C)c1`, -12.6% (inactive).
Take `CCN1C(=O)N[C@@H](c2ccccc2)C(C(=O)OC)=C1C`: the inhibition was 6.41% (inactive).
The figure for `N=c1c2c(-c3ccccc3)c(-c3ccccc3)n(Cc3ccccc3)c2ncn1CCCO` is 57.2% (active); for `Cc1cc(=O)n2c3c(cccc13)CCC2` it is 0.512% (inactive); for `O=S(=O)(NCc1cccnc1)c1ccc(Br)s1` it is 1% (inactive).
The figure for `COc1ccc(C2C(C#N)=C(/N=C/N3CCOCC3)OC3=C2C(=O)CC(C)(C)C3)cc1OC` (configuration not stated) is -7.65% (inactive).
As to `O=C(CCCN1C(=O)/C(=C\c2ccccc2)SC1=S)Nc1ccccc1O`, the inhibition is 79.6% (active).
The figure for `Cc1nnc(NC(=O)C(c2ccccc2)c2ccccc2)s1` is 7.45% (inactive); for `C=CCN1C(=O)C(O)(CC(=O)c2ccccn2)c2ccccc21` (configuration not stated) it is -5.9% (inactive).
On to `COc1cc(C2CC(=O)Oc3cc(OC)c(OC)c(OC)c32)cc(OC)c1OC` (configuration not stated), for which the inhibition is -1.07% (inactive).
Turning to `Cc1nnc(N/N=C/c2ccccn2)[nH]c1=O`, the inhibition was 78.6% (active).
As for `CN(Cc1cccs1)C(=O)Cc1c[nH]c2ccccc12`, the inhibition was -16.7% (inactive).
In the case of `CCOC(=O)Nc1ccc2c(c1)N(C(=O)CCCl)c1ccccc1[S@]2=O` it was 84.3% (active).
In the case of `O=c1c2c(ncn1Cc1ccccc1)nc1n2CCC1`, the inhibition is 19.7% (inactive).
As for `Oc1ccccc1N1CCN(c2ncnc3sc(-c4ccccc4)cc23)CC1`, the inhibition is 81.3% (active).
The figure for `CCCCC1(C(=O)OCC)NC(c2ccc(O)cc2)C2C(=O)N(c3ccccc3)C(=O)C21` (configuration not stated) is 4.63% (inactive).
As to `COc1ccc(C2=NN(C(=O)c3cccnc3)C(c3ccccc3)C2)cc1` (configuration not stated), the inhibition is 19.9% (inactive).
The figure for `COc1cc(OC)c(S(=O)(=O)Nc2ccccc2C(=O)O)cc1S(=O)(=O)Nc1ccccc1C(=O)O` is 13.2% (inactive); for `Cc1ccc(C(=O)NNC(=O)c2ccc3c(c2)OCCO3)cc1` it is -59.9% (inactive); for `O=C(/C=C/c1ccccc1)Nc1nnc(SCC(=O)c2ccc3ccccc3c2)s1` it is 69.7% (active).
For the compound `NC(=O)C(Cc1ccccc1)NC(=O)C12CC3CC(CC(C3)C1)C2` (configuration not stated), the inhibition is 2.27% (inactive).
In the case of `NC(=O)CSc1nnc(NC(=O)c2ccc3ccccc3c2)s1`, the inhibition is -8.44% (inactive).
For the compound `O=C1OCCN1C(=O)[C@H]1[C@H](c2ccc(Cl)cc2)C(c2cccc(Cl)c2)=NN1c1ccc(Br)cc1`, the inhibition was 43% (inactive).
As to `COc1ccc([C@H]2CC(=O)C=C(c3ccc(OC(F)(F)F)cc3)C2)cc1OC`, the inhibition is -6.36% (inactive).
For the compound `O=C(C[C@H]1C[C@H](C(=O)N2CCOCC2)[C@@]2(CCC3CCCC3)c3[nH]c4ccc(Cl)cc4c3CCN2C1=O)NCc1ccco1`, the inhibition was 49.9% (inactive).
In the case of `O=C(N/N=C/c1cccc(O)c1)c1cc2c(ccc3ccccc32)o1` it was -1.11% (inactive); in that of `CC(Oc1ccc2c(-c3ccccc3)cc(=O)oc2c1)C(=O)NC(Cc1c[nH]c2ccccc12)C(=O)O` (configuration not stated), 15.6% (inactive).
The figure for `CN1CCN(c2ccccc2NC(=O)COc2ccc(C3CCCCC3)cc2)CC1` is 51.3% (active).
As to `CC(C)(C)OC(=O)N1CCC(NC(=O)c2[nH]cnc2C(=O)N[C@@H](Cc2ccccc2)C(=O)OCc2ccccc2)CC1`, the inhibition was 65.6% (active).
In the case of `CC(=NCc1ccco1)C1=C(O)c2ccccc2C1=O` it was -27.5% (inactive); in that of `C[C@]12c3[nH]c4ccc(Cl)cc4c3CCN1C(=O)[C@@H](CC(=O)NCCCn1ccnc1)C[C@@H]2C(=O)N1CCOCC1`, 4.12% (inactive); in that of `O=C(CN1C(=O)c2cccc3cccc1c23)Nc1ccccc1`, 26.2% (inactive).
`CCCN(CCC)C(=S)Nc1cc(C(=O)OC)ccc1C(=O)OC`: the inhibition was 9.38% (inactive).
Consider `Cc1cc(C)c2nc(-c3cccnc3)cc(C(=O)Nc3ccc(S(=O)(=O)Nc4onc(C)c4C)cc3)c2c1`, for which the inhibition was -28.5% (inactive).
With `O=C(CSc1nc(Nc2ccccc2)nc(N2CCOCC2)n1)Nc1cc(Cl)ccc1O`, the inhibition was 81.9% (active).
In the case of `CC[C@H]1OC(=O)[C@H](C)[C@@H](O[C@H]2C[C@@](C)(OC)[C@@H](O)[C@H](C)O2)[C@H](C)[C@@H](O[C@@H]2O[C@H](C)C[C@H](N(C)C)[C@H]2O)[C@](C)(O)C[C@@H](C)[C@@H]2N[C@@H](COCCOC)O[C@H]([C@H]2C)[C@]1(C)O` it was -10.6% (inactive).
The figure for `CC(=O)N1CCN(C(=O)Nc2cccc(C(F)(F)F)c2)CC1` is -7.17% (inactive); for `CCCCN1C(=O)/C(=C/C=C2/C=Cc3ccccc3N2CC)SC1=S` it is 64.7% (active).
Consider `COC(=O)[C@@H]1C[C@@]2(O)[C@@H](O)[C@@H](O)[C@@H](O)C[C@H]2N1Cc1ccc(C)s1`, for which the inhibition is 10.5% (inactive).
Turning to `CSc1ccccc1NC(=O)COC(=O)CCCOc1ccc(C)cc1`, the inhibition was 2.26% (inactive).
Consider `O=C1[C@H]2[C@@H](c3ccc(Cl)cc3)N3C(=O)N(c4cccc(F)c4)C(=O)[C@@]3(Cc3ccccc3)[C@H]2C(=O)N1C1CCCCC1`, for which the inhibition is 4.69% (inactive).
The figure for `Fc1ccccc1Cn1cnc(NC(=S)NCCc2ccccc2)n1` is 45.1% (inactive).
The figure for `Cc1ccc2c(N)c(C(=O)c3ccccc3)sc2n1` is 20.5% (inactive); for `COc1cc2cc(C(=O)N/N=C/c3cccc(OC)c3OC)[nH]c2cc1OC` it is -21.6% (inactive).
For the compound `COc1ccc(NC(=O)CN(C)CC(=O)Nc2cccc(C(F)(F)F)c2)cc1`, the inhibition is 14.9% (inactive).
The figure for `CCn1c(SCC(=O)Nc2cc(C)ccc2C)nnc1-c1cnccn1` is -18.6% (inactive); for `CCCC(=O)Nc1nc2ccc(NC(=O)c3c(F)c(F)c(OC)c(F)c3F)cc2s1` it is 40.2% (inactive); for `Cc1cccc(NS(=O)(=O)c2ccc(-c3cnc(C4CC4)o3)cc2)c1` it is 65.1% (active).
In the case of `Cc1cccc(Nc2nc(-c3ccccc3)cs2)n1` it was -222% (inactive); in that of `CCn1nc(C)c(CN2CCN(Cc3ccc(OC)c(C)c3C)C(CCO)C2)c1C` (configuration not stated), 10.8% (inactive); in that of `CC(C)(C)Cc1nnc(NC(=O)c2cc(-c3ccccc3)nc3ccccc23)s1`, -22% (inactive).
As to `COC(=O)c1ccc(COC(=O)c2cnc(Cl)c(Cl)c2)cc1`, the inhibition was 0.646% (inactive).
The figure for `CC(C)Sc1nnc([C@H](Cc2ccccc2)NC(=O)OC(C)(C)C)o1` is 2.05% (inactive); for `C=C(C)COc1ccc(-c2n[nH]c(C)c2-c2ccccc2OC)c(O)c1` it is 53.6% (active).
The figure for `NC(=O)Cc1nc2scc(-c3ccc(Cl)cc3)c2c(=O)[nH]1` is -0.903% (inactive).
In the case of `O=C(NCc1ccccc1)C1C(=O)N(Cc2ccccc2)C(=O)C1C1(O)CCCC1` (configuration not stated) it was 13% (inactive).
Turning to `CCOc1ccc(NS(=O)(=O)c2ccc(C(=O)NCC(c3ccccc3OC)N3CCCC3)cc2)cc1` (configuration not stated), the inhibition is 38.1% (inactive).
In the case of `COC(=O)c1ccc(NC(=O)c2ccccc2NS(=O)(=O)c2ccccc2)cc1` it was 36.9% (inactive).
As for `Cc1cc(C)nc(SCC(=O)N(C)C)n1`, the inhibition is -9.55% (inactive).
Turning to `COc1ccc(-c2ccc(Nc3ccc(S(=O)(=O)N4CCCC4)cc3)nn2)cc1OC`, the inhibition is 57.4% (active).
With `COc1ccc(-c2nnc(SCC(=O)c3ccc4c(c3)OCCO4)o2)cc1`, the inhibition is 17.3% (inactive).
